iPSC survival up: enhancers of single-cell hiPSC survival, primary screen, ATPlite luminescence; 100% = ROCK inhibitor wells, 0% = DMSO; survival enhancement, % at 20 µM; 360,000 compounds, 0.044% hits; in the data active means survival enhancement above about 18%;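 further: cells exposed to compounds for 16 hours before the ATP read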
NRP1-CendR mod: modulators of CendR peptide binding to NRP-1, primary screen, biochemical, fluorescence polarization, uHTS | Neuropilin-1 (Homo sapiens), O14786 | FAM-RPARPAR peptide binding to NRP-1 | inhibition, % at 25 µM | 360,000 compounds, 0.85% hits;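 active means inhibition or corrected inhibition above about 18%, plus a signal ratio from 0.5 to 1.5, limit read from the data, passing the limit was not always enough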
ARNT TACC3 PPI: disruptors of ARNT/TACC3 protein interaction, primary screen, biochemical, AlphaScreen, single concentration | Transforming acidic coiled-coil-containing protein 3 (Homo sapiens), Q9Y6A5 | AlphaScreen His-ARNT PAS-B/GST-TACC3 binding, luminescence; TACC3 fragment carries E629A point mutation | inhibition, % at 9.99 µM | 390,000 compounds, 0.66% hits | AID 623870, 2012;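 active means mean inhibition of replicates at least 50% and at least half of replicates each reaching 50%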
ABCB6 inh 2: ABCB6 transporter inhibitors, primary screen, K562-ABCB6 cells, flow cytometry, MLPCN library | ATP-binding cassette sub-family B member 6 (Homo sapiens), Q9NP58 | K562-ABCB6 porphyrin accumulation, 1 h; stronger effect = lower value | fluorescence ratio to DMSO, % at 10 µM | 360,000 compounds, 0.19% hits;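 active means fluorescence ratio to DMSO below 75%, the collection mean minus 3 SD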;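 further: signal is porphyrin accumulated inside mitochondria; lower ratio means ABCB6 inhibition with less porphyrin fluorescence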
GSIS activator: GLuc luminescence reporter in INS-1E cells, primary screen for activators of glucose-dependent secretion of insulin; INS-1E GLuc reporter insulin secretion, 2-3 h; activation, % at 16.6 µM; 370,000 compounds, 0.61% hits; AID 743287, 2014;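 active means lowest replicate activation of at least 40%, so every replicate reaches that level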
Hits are given with their value; – = inactive; · = no result shown; ! = not confirmed by another sample. In the library only some 1.8% were active in any assay of this set; here they are far more common.

SMILES	iPSC survival up	NRP1-CendR mod	ARNT TACC3 PPI	ABCB6 inh 2	GSIS activator
O=C(COC(=O)C1=COCCO1)Nc1ccc(OC(F)F)cc1	–	27.1	–	–	–
CC1(C)OC(=O)C2=C(C[C@@H](C3CCCC3)O[C@H]2c2ccc(Cl)cc2)O1	–	–	·	–	–
CCOC(=O)[C@H](O)[C@@H](O)c1cccc([C@H](O)[C@@H](O)C(=O)OCC)c1	–	24.4	–	–	–
COc1ccc(-c2[nH]ncc2/C=N/NC(=O)c2cccc([N+](=O)[O-])c2)cc1OC	–	–	–	–	–
CCOC(=O)c1cnc(-c2ccccc2)nc1Oc1ccc(OC)cc1	–	26	–	–	–
C[C@@H]1CN([C@H](C)CO)C(=O)c2cc(N(C)C)ccc2O[C@@H](C)CCCCO[C@@H]1CN(C)C(=O)Nc1ccc2c(c1)OCO2	·	·	·	·	–
COCCN(CCOC)S(=O)(=O)c1ccc(C(=O)Nc2nnc(COC)o2)cc1	–	–	–	–	–
CCCCCN(C(=O)CCC(=O)OCC(=O)c1ccc(C(C)(C)C)cc1)c1c(N)n(CCCC)c(=O)[nH]c1=O	–	–	–	–	–
CCc1ccc(C(=O)COC(=O)C(Cc2ccccc2)NC(=O)c2ccc(Cl)cc2)cc1 (centres undefined)	–	–	–	–	·
O=C(COC(=O)c1ccccc1C(=O)c1ccc(Cl)c([N+](=O)[O-])c1)NC1CC1	36	–	–	–	–
COc1ccc(/C=N/NC(=O)Cn2nnc3ccccc32)cc1OC	–	–	–	–	70.5
C[C@@H]1CN(C)C(=O)Cc2cc(N(C)C)ccc2O[C@@H]1CN(C)C	·	·	·	·	–
C[C@H](CO)N1C[C@H](C)[C@H](CN(C)C(=O)Nc2ccc(C(F)(F)F)cc2)Oc2ccc(NC(=O)NC3CCCCC3)cc2CC1=O	·	·	–	·	–
COCc1nnc(NC(=O)c2ccc(S(=O)(=O)N(C)Cc3ccccc3)cc2)o1	–	–	49	–	–
O=C(Cn1ccc(NC(=O)OCc2ccccc2)nc1=O)NCCN1CCOCC1	–	38	–	–	–
C[C@@H]1CN([C@H](C)CO)S(=O)(=O)c2ccc(-c3cncnc3)cc2O[C@H]1CN(C)C(=O)C1CCC1	·	·	–	·	–
CC1CC(=O)Nc2cc([N+](=O)[O-])ccc2N1 (centres undefined)	–	32.5	–	–	–
CCC(=O)N1N=C(c2cccs2)CC1c1ccco1 (centres undefined)	–	40	–	–	–
COC(=O)c1nc2n(n1)C(c1ccccc1OC)C1=C(CCCC1=O)N2 (centres undefined)	–	–	·	–	·
CCn1nc(C(=O)OCC(=O)NCCN2C(=O)CSC2=O)c2ccccc2c1=O	–	38	·	–	·
COc1ccc(-c2nc(C3CCCCC3)c3cc(OC)ccc3n2)cc1	–	–	–	–	–
COc1ccc2c3c([nH]c2c1)[C@@H](CO)N(Cc1ccccc1F)CC31CN(C(=O)C2CCCC2)C1	·	·	·	·	–
CCCCCCn1c(N(CC)CC)nc2c1c(=O)[nH]c(=O)n2C	–	–	–	–	62
COc1ccc(S(=O)(=O)N(C)C[C@H]2Oc3ccc(NC(=O)Nc4cccc5ccccc45)cc3CC(=O)N([C@H](C)CO)C[C@H]2C)cc1	·	·	·	·	–
O=C(Nc1ccccc1)NC1CCS(=O)(=O)C1 (centres undefined)	–	–	·	–	·
SMILES	iPSC survival up	NRP1-CendR mod	ARNT TACC3 PPI	ABCB6 inh 2	GSIS activator
CCCNC(=O)N1CC2(CN(C(=O)Nc3cccc(F)c3)C2)c2c(n(C)c3cc(OC)ccc23)[C@@H]1CO	·	·	·	·	–
CCOc1ccc(C(=O)NCc2cccnc2)cc1[N+](=O)[O-]	–	22	–	–	–
C[C@H]1CN([C@@H](C)CO)C(=O)c2cc(C#CC(C)(C)O)cnc2O[C@H]1CN(C)C(=O)C1CCCCC1	·	·	·	·	–
C[C@@H]1CN([C@@H](C)CO)S(=O)(=O)c2ccc(-c3cccnc3)cc2O[C@H]1CN(C)Cc1cncnc1	·	·	–	·	–
COc1cc2c3nnc(-c4ccccc4)c-3cn(Cc3ccccc3F)c2cc1OC	·	·	·	·	98
O=[N+]([O-])c1cc(/C=N/N/C(=N/c2ccccn2)c2ccccn2)ccc1O	–	–	66	–	–
Nn1c(SCC(=O)NCCC2=CCCCC2)nnc1C(F)(F)F	–	28	–	–	–
C[C@H](CO)N1C[C@H](C)[C@@H](CN(C)C(=O)[C@@H](Cc2ccccc2)N(C)C)OCc2ccccc2-c2c(n(C)c3ccccc23)C1=O	·	·	·	·	–
Cc1ccc(S(=O)(=O)N2CCN(C(=O)COC(=O)c3ccc(O)cc3)CC2)c(C)c1	–	–	–	–	49
CO[C@@H]1CN(C)C(=O)c2ccc(NS(=O)(=O)CC(F)(F)F)cc2OC[C@H](C)N(C(=O)NC(C)C)C[C@H]1C	·	·	·	·	–
CCCN1C[C@H](C)[C@@H](OC)CN(C)C(=O)c2cc(NC(=O)Nc3c(C)noc3C)ccc2OC[C@H]1C	·	·	–	·	–
O=C(O)c1ccccc1SCC(=O)N1CCCCC1	–	28	–	–	·
C=CCn1c(CNc2ccccc2)nnc1SCC(=O)N/N=C/c1ccc(O)cc1O	–	–	58	–	·
CC(=O)O/N=C/c1c(N2CCOCC2)n(C)c2ccccc12	–	–	–	52	·
CCOc1ccc(Nc2ccc(N)c(S(=O)(=O)O)c2)cc1	–	39.5	–	–	–
CCN(CC)c1ccc(C(=O)NNC(=O)CCl)cc1	–	–	–	–	–
C[C@@H]1C(=O)N[C@@H](c2ccc(F)cc2)CC=CC[C@H](C)Oc2ccccc2C(=O)N1C (mixture of isomers)	·	·	·	·	–
CCN(Cc1ccccc1)S(=O)(=O)c1ccc(C(=O)Nc2nnc(C3CC3)o2)cc1	–	–	–	–	·
CCCCc1c(-c2ccccc2OC)ncn1C(C)c1ccccc1 (centres undefined)	·	·	·	·	92
O=C(CCN1CCOCC1)c1ccc2c(c1)OCCO2	–	–	–	–	48
COCCNC(=O)C[C@H]1CC[C@@H]2[C@H](COc3ccc(NC(=O)Nc4ccccc4)cc3C(=O)N2C)O1	·	·	–	·	–
CCc1nnc(SCC(=O)Nc2ccc3c(c2)OCO3)n1CC	–	28	–	–	–
C[C@H](CO)N1C[C@H](C)[C@@H](CN(C)C(=O)Nc2ccc(C(F)(F)F)cc2)Oc2ccc(NC(=O)Nc3cccc4ccccc34)cc2CC1=O	·	·	–	·	–
CC=Cc1ccc2n(c1=O)C[C@@H]1[C@@H](CO)[C@H](C(=O)N(C)C)N(CC3CCCCC3)[C@H]21 (mixture of isomers)	·	·	–	·	–
Cc1cccc(C)c1NC(=O)CSc1nnc(-c2ccco2)c(-c2ccco2)n1	–	–	57	–	·
Cc1noc(C)c1NC(=O)Nc1ccc2c(c1)C(=O)N([C@H](C)CO)C[C@@H](C)[C@H](CN(C)C(=O)Nc1ccc(F)cc1)OCCCC[C@@H](C)O2	·	·	–	·	–

Screening results as filed in PubChem.
